Values joined by “and” are separate entries in the source; they are usually repeats but may differ in a detail not shown here. Equal values may be shown once. About 83,000 compounds went through this panel and 20% of them were active in at least one assay; those are over-represented in the sample as a whole.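 Single-dose data. Exposure time 48 hours. Values below 10 considered active.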 Active and inactive are the calls of the source.
Each molecule was assayed on MOLT-4 leukemia (assay: NCI-60 one-dose screen, 48 h (100 = growth as untreated, 0 = no growth, -100 = all killed)). Conditions: 10 µM unless noted.
With `CCN(CC)CCCC(CNc1ccnc2cc(Cl)ccc12)c1ccc(Cl)cc1` (centres undefined) the growth was -18% (active) and -51.4% (active). In the case of `N#CCCOc1ccccc1`, the growth is reported as 90.4% (inactive). For `COc1ccc(/C(C#N)=C/c2ccccn2)cc1`, the growth was 96.7% (inactive) and 103% (inactive). With `CCN(CC)C(=S)SSC(=S)N(CC)CC` the growth was 46% (inactive) and 93.2% (inactive). In the case of `Nc1ccc(N=Nc2ccc(S(=O)(=O)O)cc2)cc1S(=O)(=O)O`, the growth is reported as 108% (inactive) and 117% (inactive). For `CCN(CC)CCOc1ccc2c(c1)C(=O)c1cc(OCCN(CC)CC)ccc1-2`, the growth was 50.5% (inactive) and -16.2% (active). With `O=C1OC2(c3ccccc31)c1ccc(O)c(O)c1Oc1c2ccc(O)c1O` the growth was 95.4% (inactive) and 121% (inactive). `O=S(=O)(Nc1ccccc1)C1CCCCC1` was tested, and the growth was 83% (inactive) and 92.4% (inactive). With `CCNC(=O)Nc1ccc(-c2nc3c(c(N4CCOC[C@@H]4C)n2)CCN(C2COC2)C3)cc1` the growth was 52.2% (inactive) and 8.79% (active). With `CC(C)Cc1ccc(C(C)C(=O)NCc2ccc(Cn3c(=O)sn(CCCCl)c3=O)cc2)cc1` (centres undefined) the growth was 90.4% (inactive) and 0.866% (active). `OCc1ccccn1` was tested, and the growth was 99.1% (inactive). With `Nc1ncnc2c1ncn2C1CC(O)C(CO)O1` (centres undefined) the growth was 114% (inactive) and 92.3% (inactive). In the case of `Cc1ccc2nc3c(nc2c1)-c1cccc2cccc-3c12`, the growth is reported as 80.1% (inactive). In the case of `O=[N+]([O-])c1ccc(/C=N\NC(=S)Nc2ccc(F)cc2)cc1`, the growth is reported as 86.9% (inactive) and 98.6% (inactive).

Source: PubChem BioAssay (NCI)
